Values joined by “and” are separate entries in the source; they are usually repeats but may differ in a detail not shown here. Equal entries are not always repeated. Active and inactive are the calls of the source. The calls were made as follows: active = hit-call score of the fitted dose curve at least 0.9, where 1 is the maximum; inactive = score below 0.9.
Read-out: Plasminogen activator inhibitor-1 (PAI1), SERPINE1 (gene 5054)
Assay: BSK_BE3C_PAI1: BioMAP Diversity Plus: BE3C Assay for Plasminogen activator inhibitor-1 (PAI1) Biomarker Activity (AID 2283037)
Conditions: primary human bronchial epithelial cells; actives raise or lower the signal
Method: BSK_BE3C is a cell-based, multiplexed-readout assay that uses bronchial epithelial cell, a human lung primary cell, with measurements taken at 24 hours after chemical dosing in a 96-well plate.BSK_BE3C_PAI1 is an assay component measured in the BSK_BE3C assay. It measures PAI-1 antibody related to regulation of gene expression using ELISA technology.Data from the assay component BSK_BE3C_PAI1 was analyzed into 1 assay endpoint. This assay endpoint, BSK_BE3C_PAI1, was analyzed with bidirectional fitting relative to DMSO as the negative control and baseline of activity. Using a type of binding reporter, gain or loss-of-signal activity can be used to understand changes in the signaling as they relate to the gene SERPINE1. Furthermore, this assay endpoint can be referred to as a primary readout, because this assay has produced multiple assay endpoints where this one serves a signaling function. To generalize the intended target to other relatable targets, this assay endpoint is annotated to the cytokine intended target family, where the subfamily is plasmogen activator inhibitor.
The levels of cell surface (or secreted, indicated by the prefix "s") biomarker endpoints were measured by ELISA. Overt cytotoxicity to cells in confluent adherent cultures (all systems other than the BT system) was assessed by measuring total protein levels using sulforhodamine B (SRB) staining in parallel cultures at the time of biomarker measurements, indicated as SRB endpoints. For proliferation assays for adherent cell types, individual cell types are cultured at sub-confluence and relative cell numbers quantified by SRB staining at time points optimized for each system (48 h: 3C and CASM3C systems; 72 h: BT and HDF3CGF systems; 96 h: SAg system). SRB was performed by staining cells with 0.1% SRB after fixation with 10% TCA and reading wells at 560 nm.Viability and proliferation of PBMC (T cells) was quantified by Alamar Blue reduction for the SAg and BT systems. For PBMC viability (referred to as PBMC Cytotoxicity within the assay endpoint names), cells were plated (75,000/well in a 96-well plate) and then chemical samples added for 1 h before addition of activators, SEB and TSST-1 (20 ng/mL final concentration each). Cells were incubated for 90 h. Then, Alamar Blue (20 uL/well) (Invitrogen, Cat DAL1100) was added for 6 h, and the plates were read with a fluorescence microplate reader at 546/580 nm (excitation/emission). For PBMC proliferation, cells were plated and activated as above but incubated for only 16 h prior to addition of Alamar Blue. Plates were read after 6 h.

Row | Compound | outcome | AC50
1 | CCCCNc1ccc(NCCCC)c2c1C(=O)c1ccccc1C2=O | inactive | 
2 | O=c1c2ccccc2oc2ccccc12 | inactive | 
3 | CCO[Si](CCCN=C=O)(OCC)OCC | inactive | 
4 | c1ccc(-c2ccccn2)nc1 | inactive | 
5 | CC(C)C(=O)C(C)C | inactive | 
6 | O=C(Cl)c1cc(C(=O)Cl)cc(C(=O)Cl)c1 |  | 26.7 µM (active)
7 | O=Nc1ccc(O)cc1 | inactive | 
8 | O=C1CCCN1CCO | inactive | 
9 | CCO[Si](C)(OCC)OCC | inactive | 
10 | Nc1ccc(N)c(Cl)c1 |  | 3.32 µM (active) and 2.4 µM (active)
11 | c1ccc2c(c1)ccc1ncccc12 | inactive | 
12 | C=C[Si](OC(C)=O)(OC(C)=O)OC(C)=O | inactive | 
13 | C/C=C\C/C=C/CCCCCCCCOC(C)=O | inactive | 
14 | CCCCCCCCCCCCCCCC[N+](C)(C)CC |  | 10.4 µM (active)
15 | CCCCCCCCc1ccc(Nc2ccc(CCCCCCCC)cc2)cc1 | inactive | 
16 | CCCCC/C=C\C/C=C\CCCCCCCC(=O)OC | inactive | 
17 | CCCCC(CC)COC(=O)c1ccccc1O (stereo unspecified) | inactive | 
18 | C=CC(=O)OCC(Br)CBr (stereo unspecified) | inactive | 

Row | Compound | outcome | AC50
19 | CO[Si](OC)(OC)c1ccccc1 | inactive | 
20 | CC(C)(c1cc(Br)c(OCCO)c(Br)c1)c1cc(Br)c(OCCO)c(Br)c1 | inactive | 
21 | CC1OC1C1CCC2(C)OC2C1 (stereo unspecified) | inactive | 
22 | CN1C(=O)N(C)C(O)C1O (stereo unspecified) | inactive | 
23 | S=C(NC1CCCCC1)NC1CCCCC1 | inactive | 
24 | COCc1c(C(C)C)nc(C(C)C)c(/C=C/[C@@H](O)C[C@@H](O)CC(=O)O)c1-c1ccc(F)cc1 | inactive | 
25 | N#[N+]c1ccc2c(S(=O)(=O)[O-])cccc2c1O | inactive | 
26 | C#CC1(O)CC[C@H]2[C@@H]3CCC4=CCCC[C@@H]4[C@H]3CC[C@@]21C (stereo partly specified) | inactive | 
27 | C=CC=CC=CCCCCC | inactive | 
28 | COc1ccc2nc(N)sc2c1 | inactive | 
29 | O=C(c1ccc(O)cc1)c1ccc(O)cc1O |  | 13.2 µM (active) and 12.6 µM (active)
30 | CCOc1nc(F)cc2nc(S(=O)(=O)Nc3c(Cl)cccc3C(=O)OC)nn12 | inactive | 
31 | O=C(Nc1ccccc1SSc1ccccc1NC(=O)c1ccccc1)c1ccccc1 | inactive | 
32 | c1ccc2c(c1)ccc1cc3c(ccc4ccccc43)cc12 | inactive | 
33 | CCCCC(CC)COCC1CO1 (stereo unspecified) | inactive | 
34 | CCOC(=O)c1ccccc1C(=C1C=C(Br)C(=O)C(Br)=C1)c1cc(Br)c(O)c(Br)c1 |  | 2.48 µM (active)
35 | C=CCOCC(O)CCl (stereo unspecified) | inactive | 
36 | C=CCOc1c(Br)cc(Br)cc1Br |  | 20 µM (active)

Reference: PubChem BioAssay (EPA / NIEHS)
